Compounds without any hit were thinned out: in the full panel of roughly 79,000, 15% have a hit. Calls of active or inactive are those of the source. No stated cut-off is given here; in the data, active means growth inhibition above about 70%; inactive means the rest. Starred links: 1 amine or outer side, 2 acyl side, 3 side chain; linkers in the order of their positions; H or OH if unused. Positions of bridges follow the written chain, without caps; N, C: chain ends. Non-standard residues stand in square brackets, D forms with d. Residues, ends and D or L forms follow the SMILES beside them. Chains are numbered I, II in the order given. Actinocin(9to1) = Cc1c2oc3c(C)ccc(C(=O)[*:1])c3nc-2c(C(=O)[*:2])c(N)c1=O; aThr = C[C@H](O)[C@H](N)C(=O)O; NMeV = CN[C@H](C(=O)O)C(C)C; Sar = CNCC(=O)O
What was measured:
[1] = NCI Yeast Anticancer Drug Screen. Data for the mec2-1 strain (AID 157); conditions: S. cerevisiae mec2-1 strain, hits give high values
Summary of the method: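 Cells of the genetically defined mec2-1 yeast strain are incubated with test compound. Inhibition of growth is calculated against vehicle-treated controls.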

[2] = NCI Yeast Anticancer Drug Screen. Data for the rad14 strain (AID 159);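 further: 0% = growth of vehicle-treated control cultures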; conditions: S. cerevisiae rad14 strain growth inhibition, hits give high values
Summary of the method: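 DNA repair-defective yeast, compound-exposed; % growth inhibition derived by comparison with vehicle-treated controls.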

[3] = NCI Yeast Anticancer Drug Screen. Data for the sgs1 mgt1 strain (AID 161);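 further: 0% = growth of cultures given vehicle only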; conditions: S. cerevisiae sgs1 mgt1 strain, hits give high values
Summary of the method: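 Inhibition of yeast growth, normalised to vehicle-treated controls, is reported for a strain bearing genetic alterations in DNA damage repair.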

[4] = NCI Yeast Anticancer Drug Screen. Data for the CLN2oe strain (AID 163);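 further: 0% = growth of vehicle-only control cultures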; conditions: S. cerevisiae CLN2oe strain, hits give high values
Summary of the method: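 Strain altered in cell-cycle control, incubated with compound; growth compared to solvent-treated controls.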

[5] = NCI Yeast Anticancer Drug Screen. Data for the cln2 rad14 strain (AID 165);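 further: 0% = growth equal to vehicle treated cultures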; conditions: S. cerevisiae cln2 rad14 strain, hits give high values
Summary of the method: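 The screen exposed genetically defined yeast (cln2 rad14) to test compounds and scored growth inhibition relative to vehicle-treated controls.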

[6] = NCI Yeast Anticancer Drug Screen. Data for the bub3 strain (AID 167); conditions: S. cerevisiae bub3 mutant strain, hits give high values
Summary of the method: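 In this screen, a yeast mutant lacking normal mitotic checkpoint function is challenged with compound. Relative growth versus vehicle gives the inhibition value.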

[7] = NCI Yeast Anticancer Drug Screen. Data for the wt2 strain (AID 169);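 further: 0% = growth of vehicle-treated yeast cultures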; conditions: S. cerevisiae wt2 strain growth inhibition, hits give high values
Summary of the method: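 Steps: yeast strain treated with compound; growth recorded; inhibition calculated relative to cultures given vehicle alone.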

[8] = NCI Yeast Anticancer Drug Screen. Data for the mlh1 strain (AID 171);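 further: 0% = growth of vehicle-treated control cultures of the same strain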; conditions: S. cerevisiae mlh1 strain growth inhibition, hits give high values
Summary of the method: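 Yeast screen: mutant strain plus compound, growth scored against vehicle control wells.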

[9] = NCI Yeast Anticancer Drug Screen. Data for the sgs1 strain (AID 173);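 further: 0% = growth of vehicle-only control cultures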; conditions: S. cerevisiae sgs1 mutant, hits give high values
Summary of the method: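 Inhibition of yeast growth served as the measure. The mutant strain was treated with each compound, and growth was normalised to cultures receiving vehicle alone.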

[10] = NCI Yeast Anticancer Drug Screen. Data for the mlh1 rad18 strain (AID 175); conditions: S. cerevisiae mlh1 rad18 strain growth inhibition, hits give high values
Summary of the method: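 Compound-treated yeast growth, normalised to vehicle controls. Strain bears defined DNA repair mutations.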

[11] = NCI Yeast Anticancer Drug Screen. Data for the rad18 strain (AID 177); conditions: S. cerevisiae rad18 mutant growth inhibition, hits give high values
Summary of the method: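 Inhibition values reflect reduced yeast growth compared with vehicle-treated controls, using a strain engineered with a DNA damage repair defect.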

[12] = NCI Yeast Anticancer Drug Screen. Data for the rad52 strain (AID 147);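 further: 0% = growth of vehicle-treated control cultures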; conditions: S. cerevisiae rad52 mutant growth inhibition, hits give high values
Summary of the method: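 Genetically altered yeast (DNA damage repair defect) treated with compound; inhibition calculated relative to vehicle.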

[13] = NCI Yeast Anticancer Drug Screen. Data for the wt1 strain (AID 149);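 further: 0% = growth of vehicle-treated wt1 cultures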; conditions: S. cerevisiae wt1 strain (SPY 50644) growth inhibition, hits give high values
Summary of the method: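 wt1 strain grown with compound or vehicle; inhibition taken from the growth difference.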

[14] = NCI Yeast Anticancer Drug Screen. Data for the rad50EPP+ strain (AID 151);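 further: 0% = growth of vehicle-treated control cultures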; conditions: S. cerevisiae rad50 mutant strain, hits give high values
Summary of the method: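 Strain rad50EPP+; compound exposure; % growth inhibition vs vehicle.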

[15] = NCI Yeast Anticancer Drug Screen. Data for the rad50 strain (AID 155);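 further: 0% = growth of vehicle-only cultures of the same strain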; conditions: S. cerevisiae rad50 strain growth inhibition, hits give high values
Summary of the method: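 DNA repair mutant yeast, compound exposure, growth read-out; inhibition is taken relative to vehicle.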

[16] = at 5.0 µM (retest, dose inferred, filed as 0.5)
[17] = at 50.0 µM (retest, dose inferred, filed as 5.0)

Measured: growth inhibition

Cc1c2oc3c(C)ccc(C(=O)N[C@@H]4C(=O)N[C@H](C(C)C)C(=O)N5CCC[C@H]5C(=O)N(C)CC(=O)N(C)[C@@H](C(C)C)C(=O)O[C@H]4C)c3nc-2c(C(=O)N[C@@H]2C(=O)N[C@H](C(C)C)C(=O)N3CCC[C@H]3C(=O)N(C)CC(=O)N(C)[C@@H](C(C)C)C(=O)O[C@H]2C)c(N)c1=O (I: [aThr][dV]P[Sar][NMeV] / II: [aThr][dV]P[Sar][NMeV]; ester I:1-I:C, II:1-II:C; linker I:N-II:N via Actinocin(9to1))
active: [1]; at 100.0 µM 98% | [2]; at 11.0 µM 75% | [2]; at 33.0 µM 97% | [2]; at 100.0 µM 98% | [3]; [17] 97% | [3]; at 50.0 µM 92.5% | [4]; at 11.0 µM 94% | [4]; at 33.0 µM 97% | [4]; at 100.0 µM 99% | [5]; [17] 92% | [5]; at 50.0 µM 89.3% | [6]; at 11.0 µM 90% | [6]; at 33.0 µM 96% | [6]; [17] 96% | [6]; at 50.0 µM 92% | [6]; at 100.0 µM 98% | [7]; at 11.0 µM 91% | [7]; at 33.0 µM 98% | [7]; at 100.0 µM 99% | [8]; at 11.0 µM 94% | [8]; at 33.0 µM 98% | [8]; at 100.0 µM 99% | [9]; at 11.0 µM 91% | [9]; at 33.0 µM 97% | [9]; at 100.0 µM 99% | [10]; [17] 98% | [10]; at 50.0 µM 90.5% | [11]; at 11.0 µM 92% | [11]; at 33.0 µM 96% | [11]; at 100.0 µM 98%
inactive: [2]; at 1.2 µM 3% | [2]; at 3.7 µM 32% | [3]; [16] 24% | [4]; at 1.2 µM 8% | [4]; at 3.7 µM 32% | [5]; [16] 34% | [6]; at 1.2 µM 3% | [6]; at 3.7 µM 28% | [6]; [16] 24% | [7]; at 1.2 µM 0% | [7]; at 3.7 µM 26% | [8]; at 1.2 µM 2% | [8]; at 3.7 µM 28% | [9]; at 1.2 µM 3% | [9]; at 3.7 µM 30% | [10]; [16] 61% | [11]; at 1.2 µM -2% | [11]; at 3.7 µM 18%

Cc1ccc(S(=O)(=O)N/N=C/c2c(O)ccc3ccccc23)cc1
active: [12]; at 11.0 µM 81% | [12]; at 33.0 µM 83% | [12]; at 100.0 µM 79% | [13]; at 100.0 µM 84% | [15]; at 11.0 µM 79% | [15]; at 33.0 µM 82% | [15]; [17] 86% | [15]; at 50.0 µM 79.9% | [15]; at 100.0 µM 78% | [1]; [17] 79% | [1]; at 50.0 µM 79.5% | [1]; at 100.0 µM 79% | [2]; at 33.0 µM 73% | [2]; at 100.0 µM 83% | [3]; [17] 91% | [4]; at 100.0 µM 71% | [5]; [17] 89% | [6]; at 33.0 µM 70% | [6]; [17] 85% | [6]; at 100.0 µM 77% | [7]; at 33.0 µM 81% | [7]; at 100.0 µM 88% | [8]; at 100.0 µM 78% | [9]; at 11.0 µM 76% | [9]; at 33.0 µM 80% | [9]; at 100.0 µM 87% | [10]; at 50.0 µM 78.5% | [11]; at 11.0 µM 87% | [11]; at 33.0 µM 87% | [11]; at 100.0 µM 83%
inactive: [12]; at 1.2 µM -8% | [12]; at 3.7 µM 9% | [13]; at 1.2 µM -8% | [13]; at 3.7 µM -15% | [13]; at 11.0 µM 37% | [13]; at 33.0 µM 59% | [14]; at 1.2 µM -6% | [14]; at 3.7 µM 3% | [14]; at 11.0 µM -16% | [14]; at 33.0 µM -8% | [14]; at 100.0 µM 24% | [15]; at 1.2 µM 19% | [15]; at 3.7 µM 10% | [15]; [16] 36% | [1]; at 1.2 µM -1% | [1]; at 3.7 µM 1% | [1]; [16] 53% | [1]; at 11.0 µM 55% | [1]; at 33.0 µM 66% | [2]; at 1.2 µM -14% | [2]; at 3.7 µM -14% | [2]; at 11.0 µM 59% | [3]; [16] -10% | [4]; at 1.2 µM -17% | [4]; at 3.7 µM 8% | [4]; at 11.0 µM 52% | [4]; at 33.0 µM 58% | [5]; [16] 21% | [6]; at 1.2 µM 17% | [6]; at 3.7 µM 34% | [6]; [16] 37% | [6]; at 11.0 µM 55% | [7]; at 1.2 µM -5% | [7]; at 3.7 µM -9% | [7]; at 11.0 µM 43% | [8]; at 1.2 µM -30% | [8]; at 3.7 µM -42% | [8]; at 11.0 µM 49% | [8]; at 33.0 µM 56% | [9]; at 1.2 µM 26% | [9]; at 3.7 µM 42% | [10]; [16] 44% | [10]; [17] 64% | [11]; at 1.2 µM 8% | [11]; at 3.7 µM 17%

Reference: PubChem BioAssay (NCI)
